The values below come from PubChem BioAssay (NCI).

Each structure is given as a SMILES string. This is part of a sample that, as a whole, favours compounds with a hit. Of some 83,000 tested, about 20% had one in any assay.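 48-hour exposure, single concentration, 96-well plates; percent growth endpoint where 0 means no net growth. Active: below 10.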 Values without a mark were called inactive. Active and inactive are the calls of the source.

Among the test systems are NCI-H23 lung; NCI-H226 lung; NCI-H322M lung; HOP-62 NSCLC; NCI-H460 lung; HOP-92 NSCLC; NCI-H522 lung; A549/ATCC NSCLC; 786-0 renal; COLO 205 colon.
Holding throughout (assay): NCI-60 one-dose screen, 48 h (100 = growth as untreated, 0 = no growth, -100 = all killed)
Settings in all cases: 10 µM unless noted

Turning to `COc1cc(/C=C2\COc3ccc(-c4ccccc4)cc3C2=O)cc(OC)c1`, the growth in the experiment with NCI-H23 lung was 70.1%; with NCI-H226 lung, 87.4%; in the experiment on NCI-H322M lung it was 85.9%; in the experiment with HOP-62 NSCLC, 113%; in the experiment with NCI-H460 lung, 66.7%; in the experiment with HOP-92 NSCLC it was 70.3%. The growth in the experiment on NCI-H522 lung was 39.2%; in the experiment with A549/ATCC NSCLC, 72%; in the experiment with 786-0 renal, 89.3%.
In the case of `CN1CCN(CCNc2nccc(-c3c(-c4cccc(O)c4)nc4sccn34)n2)S1(=O)=O`, the growth is 46.1% in the experiment on NCI-H23 lung; 100% in the experiment on NCI-H226 lung; 70.2% in the experiment with NCI-H322M lung; 79.3% with HOP-62 NSCLC; 57.3% with NCI-H460 lung; 49% in the experiment with HOP-92 NSCLC. The growth in the experiment with NCI-H522 lung was 46.2%; with A549/ATCC NSCLC, 88%; with 786-0 renal, 93.2%.
For the molecule `Cc1nnc2c(Cc3ccccc3)nc3ccccc3n12`, the growth was 91.3% with NCI-H23 lung; 84.9% in the experiment with NCI-H226 lung; 100% in the experiment with NCI-H322M lung; 108% in the experiment with HOP-62 NSCLC; 100% with NCI-H460 lung; 82.4% in the experiment with HOP-92 NSCLC. The growth in the experiment with NCI-H522 lung was 107%; with A549/ATCC NSCLC it was 97.9%; with 786-0 renal it was 98.6%.
As for `CC1(C)NCCC[C@]2(C)[C@H]3CC(=O)[C@H]4[C@@H]5C[C@](C)(CO)CC[C@]5(C)CC[C@@]4(C)[C@]3(C)CC[C@@H]12`, the growth was 104% in the experiment with NCI-H23 lung; 97.9% in the experiment with NCI-H226 lung; 98.2% in the experiment on NCI-H322M lung; 92.4% with HOP-62 NSCLC; 99.6% with NCI-H460 lung; 84% in the experiment with HOP-92 NSCLC. For the same molecule, the growth in the experiment with NCI-H522 lung was 101%; in the experiment with A549/ATCC NSCLC, 92%; with 786-0 renal it was 94%.
On to `COc1cc(/C=C\C(=O)O)ccc1OCc1ccccc1`, for which the growth is 100% in the experiment with NCI-H23 lung; 80.2% in the experiment with NCI-H226 lung; 117% in the experiment with NCI-H322M lung; 99% in the experiment with HOP-62 NSCLC; 105% with NCI-H460 lung; 86.1% in the experiment on HOP-92 NSCLC. Also, the growth with NCI-H522 lung is 83.6%; with A549/ATCC NSCLC, 82.3%; with 786-0 renal it was 109%; with COLO 205 colon, 108%.
Consider `COc1ccccc1/C(C)=N/NC(=O)CSc1nc2ccccc2c(=O)n1Cc1ccc(S(N)(=O)=O)cc1`, for which the growth is 96.7% in the experiment on NCI-H23 lung; 95.5% in the experiment on NCI-H226 lung; 90% in the experiment on NCI-H322M lung; 93.5% in the experiment on HOP-62 NSCLC; 100% in the experiment on NCI-H460 lung; 105% in the experiment with HOP-92 NSCLC. Also, the growth was 82.1% in the experiment with NCI-H522 lung, 95.2% in the experiment on A549/ATCC NSCLC and 97.3% with 786-0 renal.
As for `O=C(CCN1CCCC1)Nc1ccc2c(NCCc3ccccc3)c3ccccc3nc2c1`, the growth was -40.2% (active) in the experiment with NCI-H23 lung; -19.8% (active) with NCI-H226 lung; -19% (active) in the experiment with NCI-H322M lung; -9.1% (active) in the experiment on HOP-62 NSCLC; -64.8% (active) with NCI-H460 lung; -14.5% (active) in the experiment on HOP-92 NSCLC. The growth is -33.4% (active) with NCI-H522 lung, -5.65% (active) in the experiment with A549/ATCC NSCLC, -12.4% (active) in the experiment with 786-0 renal and -37.5% (active) in the experiment on COLO 205 colon.
With `COc1cc(/C=C/C(=O)c2nc3cc(F)ccc3nc2C)cc(OC)c1OC`, the growth in the experiment on NCI-H23 lung is 64.6%; in the experiment on NCI-H226 lung, 103%; with NCI-H322M lung it was 102%; in the experiment with HOP-62 NSCLC, 106%; in the experiment on NCI-H460 lung, 53.5%; with HOP-92 NSCLC it was 48.9%. Further, the growth is 70.3% in the experiment on NCI-H522 lung, 65% with A549/ATCC NSCLC and 75.7% with 786-0 renal.
Turning to `Cc1c2cc[nH]c(=O)c2c(C)c2c1[nH]c1cc(OCCN3CCN(C)CC3)ccc12`, the growth is -18.1% (active) in the experiment with NCI-H23 lung; 2.73% (active) in the experiment with NCI-H226 lung; 7.9% (active) in the experiment with NCI-H322M lung; -16.9% (active) in the experiment on HOP-62 NSCLC; -20.5% (active) with NCI-H460 lung; 18.8% in the experiment with HOP-92 NSCLC. Also, the growth was -23.9% (active) with NCI-H522 lung, -21.4% (active) in the experiment with A549/ATCC NSCLC and 20.9% with 786-0 renal.
Consider `CC(=O)N1N=C(c2ccc(-n3ccc(C(F)(F)F)n3)c(F)c2)CC1c1ccc[nH]1` (stereo not drawn), for which the growth was 100% in the experiment on NCI-H23 lung; 106% in the experiment with NCI-H226 lung; 110% with NCI-H322M lung; 112% in the experiment with HOP-62 NSCLC; 103% in the experiment with NCI-H460 lung; 130% with HOP-92 NSCLC. Further, the growth with NCI-H522 lung is 77.2%; in the experiment with A549/ATCC NSCLC, 104%; in the experiment with 786-0 renal it was 102%.
Consider `Oc1ccc(C2c3ccccc3Oc3ccccc32)c2cccnc12`, for which the growth in the experiment with NCI-H23 lung is 30.3%; in the experiment on NCI-H226 lung, 4.5% (active); with NCI-H322M lung it was 24.3%; in the experiment on HOP-62 NSCLC, 19.8%; in the experiment with NCI-H460 lung, 2.23% (active); in the experiment on HOP-92 NSCLC, 43.1%. In addition, the growth in the experiment on NCI-H522 lung is 25%; with A549/ATCC NSCLC it was 12.2%; with 786-0 renal, -18.4% (active).
Take `COc1cccc(-c2nc3occn3c2-c2ccnc(NCCNS(=O)(=O)c3ccc(C(F)(F)F)cc3)n2)c1`: the growth was 98.2% with NCI-H23 lung; 75.8% with NCI-H226 lung; 98.9% in the experiment on NCI-H322M lung; 119% with HOP-62 NSCLC; 88% with NCI-H460 lung; 95.9% in the experiment with HOP-92 NSCLC. Further, the growth in the experiment with NCI-H522 lung is 86.6%; in the experiment with A549/ATCC NSCLC, 87.9%; with 786-0 renal it was 79.5%.
For `O=C(/C(=C\c1ccc([N+](=O)[O-])cc1)S(=O)Cc1ccc(F)cc1)c1ccc(F)cc1` (stereo not drawn), the growth in the experiment on NCI-H23 lung was 46.7%; with NCI-H226 lung, 77.9%; in the experiment on NCI-H322M lung, 79.9%; with HOP-62 NSCLC it was 38.1%; in the experiment with NCI-H460 lung, 30.9%; in the experiment on HOP-92 NSCLC, 65.2%. Besides, the growth is -22.1% (active) in the experiment with NCI-H522 lung, 79.9% with A549/ATCC NSCLC and -43.9% (active) in the experiment with 786-0 renal.
On to `Cc1nc2sccn2c1-c1nc2sccn2c1/C=C1/C(=O)Nc2ccccc21`, for which the growth is 53.4% in the experiment with NCI-H23 lung; 63.1% in the experiment with NCI-H226 lung; 67.1% in the experiment on NCI-H322M lung; 53.7% with HOP-62 NSCLC; 20.5% in the experiment on NCI-H460 lung; 4.55% (active) in the experiment with HOP-92 NSCLC. The growth in the experiment on NCI-H522 lung is -6.81% (active); in the experiment on A549/ATCC NSCLC, 39.5%; in the experiment on 786-0 renal it was 51.1%.
